# The supplement of paper PMC9262897, “Low-cost anti-mycobacterial drug discovery using engineered E. coli” (Nature Communications, 2022)
# Structures can show the parent of a compound that is named as a salt. ± gives the standard deviation of the averaged measurements.
# Test system: E. coli TESEC Mtb DapB
# Assay: growth (OD600 after 10 h); higher = more growth (less inhibition)
# Details: arabinose induction (level): High; compound 0.1 mM; raw OD600 reference: median of DMSO wells […], cell-free background 0.041
# Method: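 TESEC E. coli strains in which the native enzyme is deleted and replaced by arabinose-inducible Mtb Asd, DapB, CysH or TrpD, each grown in its selective medium. Strains were screened against the Prestwick library at 0.1 mM and 1% DMSO in 384-well format at low and high arabinose induction. Growth is read as OD600 after 10 h in triplicate.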
row,SMILES,growth
1,CC(C)N1CCN(c2ccc(OCC3COC(Cn4cncn4)(c4ccc(Cl)cc4Cl)O3)cc2)CC1 (stereo not drawn) [Terconazole],0.198 ± 0.0065
2,Cc1cc(C(C)(C)C)c(O)c(C)c1CC1=NCCN1 [Oxymetazoline hydrochloride],0.202 ± 0.016
3,Cc1ccc(O)c([C@H](CCN(C(C)C)C(C)C)c2ccccc2)c1 [Tolterodine tartrate],0.198 ± 0.018
4,CN1CCCN(C(c2ccccc2)c2ccc(Cl)cc2)CC1 (stereo not drawn) [Homochlorcyclizine dihydrochloride],0.169 ± 0.0068
5,NC[C@H]1CC[C@H](C(=O)O)CC1 [Tranexamic acid],0.188 ± 0.011
6,Cc1cc(-c2ccccc2)nnc1NCCN1CCOCC1 [Minaprine dihydrochloride],0.185 ± 0.0026
7,COc1ccc(C[C@@H]2c3cc(OC)c(OC)cc3CC[N@+]2(C)CCC(=O)OCCCCCOC(=O)CC[N@@+]2(C)CCc3cc(OC)c(OC)cc3[C@H]2Cc2ccc(OC)c(OC)c2)cc1OC [Cisatracurium besylate],0.168 ± 0.022
8,N#Cc1cc(NC(=O)C(=O)O)c(Cl)c(NC(=O)C(=O)O)c1 [Lodoxamide],0.222 ± 0.018

# Same assay, conditions: arabinose induction (level): Low; compound 0.1 mM; raw OD600 reference: median of DMSO wells 0.227, cell-free background 0.041
row,SMILES,growth
1,"CN1CCc2c(c3ccccc3n2Cc2ccccc2)C1 [Mebhydroline 1,5-naphtalenedisulfonate]",0.207 ± 0.0028
2,C[C@@H](O[C@H]1OCCN(Cc2n[nH]c(=O)[nH]2)[C@H]1c1ccc(F)cc1)c1cc(C(F)(F)F)cc(C(F)(F)F)c1 [Aprepitant],0.089 ± 0.023
3,COc1cccc(N(C)C(=S)Oc2ccc3c(c2)CCCC3)n1 [Liranaftate],0.224 ± 0.0065
4,Oc1c(Cl)cc(Cl)c(Cl)c1Cc1c(O)c(Cl)cc(Cl)c1Cl [Hexachlorophene],0.053 ± 0.00044
5,CC1(C)S[C@@H]2[C@H](NC(=O)[C@H](N)c3ccccc3)C(=O)N2[C@H]1C(=O)O [Ampicillin trihydrate],0.256 ± 0.051
6,CCC(=O)O[C@]1(C(=O)SCF)[C@H](C)C[C@H]2[C@@H]3C[C@H](F)C4=CC(=O)C=C[C@]4(C)[C@@]3(F)[C@@H](O)C[C@@]21C [Fluticasone propionate],0.239 ± 0.04
7,CCCC(=O)Nc1ccc(OCC(O)CNC(C)C)c(C(C)=O)c1 (stereo not drawn) [Acebutolol hydrochloride],0.265 ± 0.067
8,CC(C)(C)NC[C@H](O)COc1cccc2c1CCCC2=O [(-) -Levobunolol hydrochloride],0.221 ± 0.019
9,COC(=O)CCc1ccc(OCC(O)CNC(C)C)cc1 (stereo not drawn) [Esmolol hydrochloride],0.227 ± 0.019
10,O=c1[nH]cnc2c1ncn2[C@H]1CC[C@@H](CO)O1 [Didanosine],0.196 ± 0.048
11,C[C@@H]1CCC[C@H](C)N1NC(=O)c1ccc(Cl)c(S(N)(=O)=O)c1 [Clopamide],0.225 ± 0.0079
12,CCCc1nn(C)c2c(=O)[nH]c(-c3cc(S(=O)(=O)N4CCN(C)CC4)ccc3OCC)nc12 [Sildenafil],0.27 ± 0.045
13,O=C1[C@H]2CCCC[C@H]2C(=O)N1CCCCN1CCN(c2nsc3ccccc23)CC1 [Perospirone],0.241 ± 0.037
14,CN1CCCC(CC2c3ccccc3Sc3ccccc32)C1 (stereo not drawn) [Metixene hydrochloride],0.0594 ± 0.0035
15,C[C@H]1O[C@H](O[C@H]2[C@H](O)[C@@H](O)[C@@H](O[C@@H]([C@H](O)[C@@H](O)C=O)[C@H](O)CO)O[C@@H]2CO)[C@H](O)[C@@H](O)[C@@H]1N[C@H]1C=C(CO)[C@@H](O)[C@H](O)[C@H]1O [Acarbose],0.236 ± 0.037
16,O=C(Oc1cccc2cccnc12)c1ccccc1 [Benzoxiquine],0.201 ± 0.015
17,O=P(O)(O)C(O)(Cn1ccnc1)P(=O)(O)O [Zoledronic acid hydrate],0.279 ± 0.069
18,Clc1ccc(COC(Cn2ccnc2)c2ccc(Cl)cc2Cl)c(Cl)c1 (stereo not drawn) [Miconazole],0.134 ± 0.1
19,CC[N+](CC)(CC)CCC(O)(c1ccccc1)C1CCCCC1 (stereo not drawn) [Tridihexethyl chloride],0.233 ± 0.037
20,COc1ccc(-c2ccc3cc(C(=O)O)ccc3c2)cc1C12CC3CC(CC(C3)C1)C2 [Adapalene],0.249 ± 0.028

row,SMILES,growth
1,CC1=Nc2ccc(Cl)cc2S(=O)(=O)N1 [Diazoxide],0.245 ± 0.048
2,COCCCOc1ccnc(C[S+]([O-])c2nc3ccccc3[nH]2)c1C (stereo not drawn) [Rabeprazole Sodium salt],0.207 ± 0.0085
3,O=C(O)c1cc(/N=N/c2ccc(S(=O)(=O)Nc3ccccn3)cc2)ccc1O [Sulfasalazine],0.231 ± 0.03
4,"Cc1c(O)c(=O)n(-c2ccccc2)n1C [Antipyrine, 4-hydroxy]",0.206 ± 0.032
5,C[C@]12C[C@H](O)[C@H]3[C@@H](CCC4=CC(=O)CC[C@@]43C)[C@@H]1CC[C@@H]2C(=O)CO [Corticosterone],0.206 ± 0.032
6,CC(CN(C)C)CN1c2ccccc2Sc2ccccc21 (stereo not drawn) [Trimeprazine tartrate],0.231 ± 0.019
7,C[C@@H]1C[C@H]2[C@@H]3C[C@H](F)C4=CC(=O)C=C[C@]4(C)[C@@]3(F)[C@@H](O)C[C@]2(C)[C@@]1(O)C(=O)COC(=O)C(C)(C)C [Flumethasone pivalate],0.239 ± 0.023
8,COc1cc(C)c(/C=C/C(C)=C/C=C/C(C)=C/C(=O)O)c(C)c1C [Acitretin],0.1772 ± 0.00061
9,CC(=O)OCC1=C(C(=O)O)N2C(=O)[C@@H](NC(=O)Cc3cccs3)[C@H]2SC1 [Cephalothin sodium salt],0.258 ± 0.0063
10,"CC(C)NCC(O)c1ccc(O)c(O)c1 (single isomer, unassigned; (+)) [(+)-Isoproterenol (+)-bitartrate salt]",0.199 ± 0.0075
11,CCC1(c2ccccc2)C(=O)NCNC1=O [Primidone],0.249 ± 0.013
12,CC(C)(C)C(=O)OCOC(=O)[C@@H]1N2C(=O)[C@@H](/N=C/N3CCCCCC3)[C@H]2SC1(C)C [Pivmecillinam hydrochloride],0.222 ± 0.024
13,CC(C)N1CCN(c2ccc(OCC3COC(Cn4cncn4)(c4ccc(Cl)cc4Cl)O3)cc2)CC1 (stereo not drawn) [Terconazole],0.223 ± 0.011
14,Cc1cc(C(C)(C)C)c(O)c(C)c1CC1=NCCN1 [Oxymetazoline hydrochloride],0.251 ± 0.028
15,Cc1ccc(O)c([C@H](CCN(C(C)C)C(C)C)c2ccccc2)c1 [Tolterodine tartrate],0.238 ± 0.036
16,CN1CCCN(C(c2ccccc2)c2ccc(Cl)cc2)CC1 (stereo not drawn) [Homochlorcyclizine dihydrochloride],0.215 ± 0.039
17,NC[C@H]1CC[C@H](C(=O)O)CC1 [Tranexamic acid],0.214 ± 0.018
18,Cc1cc(-c2ccccc2)nnc1NCCN1CCOCC1 [Minaprine dihydrochloride],0.225 ± 0.045
19,COc1ccc(C[C@@H]2c3cc(OC)c(OC)cc3CC[N@+]2(C)CCC(=O)OCCCCCOC(=O)CC[N@@+]2(C)CCc3cc(OC)c(OC)cc3[C@H]2Cc2ccc(OC)c(OC)c2)cc1OC [Cisatracurium besylate],0.209 ± 0.021
20,N#Cc1cc(NC(=O)C(=O)O)c(Cl)c(NC(=O)C(=O)O)c1 [Lodoxamide],0.235 ± 0.03
